KB-3-1 cytotox – qHTS assay for MDR1-selective chemotherapeutics: Primary screen using the parental adenocarcinoma cell KB-3-1; actives 1.4% (n = 400,000); KB-3-1 viability, CellTiter-Glo ATP luminescence, 72 h; Potency, µM (series often up to 46.1 µM), hits mostly cytotoxic; also: % is scaled to controls: 0 for no effect and ±100 for the full control effect; nearly all actives have a fitted effect of over 60% in size
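Multi-concentration cytotoxicity screen in KB-3-1 cells grown in DMEM lacking phenol red with 10% FBS. After 72 h at 37 °C with compound, ATP-dependent luminescence was recorded.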
VP16 counter – VP16 counterscreen qHTS for inhibitors of ROR gamma transcriptional activity; Potency, µM (top dose mostly 53.6 µM), without a hit: top-dose activity, negative = inhibition, actives largely listed as inhibitors; AID 2546, 2010; Drosophila S2 Gal4-VP16 UAS-luciferase, luminescence, 20 h; actives 3.5% (n = 310,000);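 also: Gal4-VP16 expression switched on by copper sulfate through the metallothionein promoter; % is scaled to controls: 0 for no effect and ±100 for the full control effect; nearly all actives have a fitted effect of over 50% in size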
MCF10A rereplic – A quantitative high throughput screen for small molecules that induce DNA re-replication in MCF 10a normal breast cells. actives 2.9% (n = 350,000). Potency, µM (top dose mostly 46.1 µM), for inactives: top-dose activity, positive = re-replication, hits mostly activators. AID 624296, 2012. MCF 10A DNA re-replication, Hoechst nuclear intensity, 48 h; also: % of control where 0% means no effect; nearly all actives have a fitted effect of over 50% in size
SW480 rerep – A quantitative high throughput screen for small molecules that induce DNA re-replication in SW480 colon adenocarcinoma cells; SW480 DNA re-replication, Hoechst DNA content imaging, 48 h; Potency, µM (series often up to 46.1 µM), for the others: at the top dose re-replication activation, usual class: activators; actives 1.8% (n = 340,000); AID 624297, 2012; also: % of control where 0% means no effect; nearly all actives have a fitted effect of over 55% in size
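Quantitative HTS format with DMSO vehicle controls; 48 hr drug incubation at 37 C, then 40 min Hoechst staining and scanning imager measurement at 405 nm excitation.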
RORg inh – qHTS for inhibitors of ROR gamma transcriptional activity; actives 5.4% (n = 310,000); Drosophila S2 Gal4-RORgamma UAS-luciferase reporter, 20 h; AID 2551, 2010; Potency, µM (series often up to 53.6 µM), without a hit: at the top dose activity change, negative = inhibition, hits mostly inhibitors; also: % is scaled to controls: 0 for no effect and ±100 for the full control effect; nearly all actives have a fitted effect of over 60% in size
Target sequence (P51450 whole entry, looked up, the tested form may be a part): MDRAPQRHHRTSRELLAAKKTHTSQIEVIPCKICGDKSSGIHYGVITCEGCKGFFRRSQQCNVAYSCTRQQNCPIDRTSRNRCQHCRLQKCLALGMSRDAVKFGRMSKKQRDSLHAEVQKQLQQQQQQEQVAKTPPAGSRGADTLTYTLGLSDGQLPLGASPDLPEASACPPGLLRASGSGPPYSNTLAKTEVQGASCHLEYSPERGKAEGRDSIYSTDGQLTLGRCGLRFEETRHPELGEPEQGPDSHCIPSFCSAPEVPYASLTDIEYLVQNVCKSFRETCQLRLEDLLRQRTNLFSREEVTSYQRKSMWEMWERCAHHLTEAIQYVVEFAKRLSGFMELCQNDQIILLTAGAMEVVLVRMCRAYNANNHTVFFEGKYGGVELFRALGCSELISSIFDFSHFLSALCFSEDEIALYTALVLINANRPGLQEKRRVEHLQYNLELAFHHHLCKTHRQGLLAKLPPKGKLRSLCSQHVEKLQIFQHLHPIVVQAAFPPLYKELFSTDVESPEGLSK
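Luciferase reporter read in Schneider cells carrying Gal4-RORγ (mouse) and UAS-Photinus luciferase; cells given compound 1 h before 700 uM copper sulfate induction, then incubated 20 h at ambient temperature.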
KB-V1 MDR tox – qHTS assay for MDR1-selective chemotherapeutics: Primary screen using the drug-selected MDR subline cells KB-V1. Potency, µM (series often up to 46.1 µM), most hits filed as cytotoxic. KB-V1 MDR cells viability, CellTiter-Glo, 72 h. actives 3.4% (n = 400,000); also: % is scaled to controls: 0 for no effect and ±100 for the full control effect; nearly all actives have a fitted effect of over 60% in size
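Cells of the MDR subline KB-V1 are plated, dosed with compound at multiple concentrations, and incubated 72 h at 37 degrees C; CellTiter-Glo is then added and luminescence read after 10 min.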
An asterisk follows results filed as active; i = inactive; ? = inconclusive; . = not tested or not shown; [ ] = remark or other dose. This is a sample that favours compounds with a hit; in the whole collection about 10% have one here. Calls follow the shape of the dose curve; as a rule, active = well fitted curve in the direction sought with a large enough effect; inconclusive = small, poorly fitted or top-dose-only effect, or another doubt; inactive = no such curve, though single readings can be large; an effect the other way counts as inactive or inconclusive. Potency is read from the fitted curve at half-maximal effect.

SMILES | KB-3-1 cytotox | VP16 counter | MCF10A rereplic | SW480 rerep | RORg inh | KB-V1 MDR tox
Oc1ccc(C=NNc2ccccn2)c(O)c1 | ? | . | 16µM* | ? | . | i
CC(C)c1cc(CN2C(C)COCC2C)cc(C(C)C)c1O (centres undefined) | ? | . | 2% | -3% | . | 16µM*
CC(=O)NC(CC(=O)Nc1nc(-c2ccc(N(C)S(C)(=O)=O)cc2)cs1)c1ccccc1 (centres undefined) | i | 11µM* | ? | 11% | 4% | i
COc1ccccc1Nc1nc(-c2sc(NC(=O)C(C)(C)C)nc2C)cs1 | 8.2µM* | 6.3µM* | 5% | 17%[9.22 µM] | ? | i
COCCCNC(=O)C1CCCN(C(=O)c2cnn(-c3ccc(F)cc3)c2-n2cccc2)C1 (centres undefined) | i | . | . | . | . | i
CCCCN1C(C)=CC(=C2C(=O)c3ccccc3C2=O)C=C1C | i | -22% | ? | 0% | -19% | ?
CCNC(=O)C1(C)CCN(C(=O)c2c(F)cccc2F)C1 (centres undefined) | i | . | . | . | . | i
COc1cccc(CNC(=O)c2c(C)nn(-c3ccc(F)cc3)c2-n2cccc2)c1 | i | . | . | . | . | 9.2µM*
O=C(O)CSc1c(-c2ccccc2)c2cc(Cl)ccc2[nH]c1=O | i | ? | 15% | 0% | ? | i
Nc1ccc(Cl)c(S(=O)(=O)Nc2cccc(Cl)c2)c1 | i | 4% | 0.18µM* | -63% | 19% | i
CC(C)(C)c1cc(CN2CCCC(O)C2)c(O)c(C(C)(C)C)c1 (centres undefined) | ? | -15% | 129% | 20% | -42% | 16µM*
CCCCc1c(-c2ccccc2OC)ncn1Cc1cccc(-c2ccccc2)c1 | ? | . | . | . | . | 15µM*
Cc1ccccc1NC(=O)c1ccccc1OCC(=O)Nc1ccc(Br)cc1 | i | . | . | . | . | i
Cn1c(-c2c(N)n(C3CCCC3)c3nc4ccccc4nc23)nc2ccccc21 | 16µM* | 5.6µM* | 5.2µM* | 12µM* | 3.5µM* | 21µM*
CCCCCCN1C=CC(=C2C(=O)c3ccccc3C2=O)C=C1 | ? | -9% | 1% | -10% | 23% | i
COC(=O)c1c(C(=O)OC)c(-c2ccc(Cl)c(Cl)c2)n2c1CCC2 | i | 0% | ? | -5% | 23% | i
Cc1ccc(S(=O)(=O)N/N=C\c2ccc([N+](=O)[O-])o2)cc1C | i | -13% | 5% | 5% | -13% | i
CC(C)(C)NC(=O)NC(=O)CN1CCN(Cc2ccccc2)CC1 | i | 6% | 2% | -42% | -3% | i
CN(C(=O)COC(=O)CCc1c[nH]c2ccccc12)c1ccccc1 | i | . | 1% | -16% | . | ?
Cc1ccc2c(c1)C1CN(C)CCC1N2C(=S)NC(=O)c1ccc(Br)cc1 (centres undefined) | ? | -73% | 9% | 14% | 0.11µM* | i
Cc1ccc(S(=O)(=O)Nc2ccc(O)c3ccccc23)c(C)c1 | i | -17% | 21µM* | 1% | -42% | i
CC(C)c1ccc(/C=N/Nc2ccc(C(=O)O)cc2)cc1 | i | 0.25µM* | 16% | -1% | ? | i
O=C(OCc1ccccc1)N1CCOCCOCCN(C(=O)OCc2ccccc2)CCOCCOCC1 | i | 1% | -8% | -2% | 41% | ?
COc1ccccc1CNC(=O)C1CCN(S(=O)(=O)Cc2ccccc2)CC1 | i | . | . | . | . | i
CC1=NN(c2ccccc2)C(=O)C1N=Nc1ccc(N)cc1 (centres undefined) | ? | 8.9µM* | ? | 1% | 3% | i

Screens: PubChem, National Center for Advancing Translational Sciences (NCATS)
